Results reported in PubChem BioAssay.
The source made the active and inactive calls. Unless noted, no stated cut-off is given here; in the data, active means inhibition above about 80%; inactive means the rest.

Legend:
[1] = LFS_MB_P medulloblastoma growth inhibition, cell-based, chromothripsis tumors, cisplatin or BGB combos (AID 1671449); details: LFS_MB_P medulloblastoma cells;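 further: cells exposed for 96 hours; 0% = vehicle DMSO and 100% = killing by high DMSO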
[2] = HDN33 neuroblastoma growth inhibition, cell-based, chromothripsis tumors, cisplatin or BGB combos (AID 1671450); details: HDN33 neuroblastoma cells, stronger effect = higher value;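 further: cells exposed to compound for four days; 0% = vehicle DMSO and 100% = cell killing by high DMSO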
[3] = ICB984 medulloblastoma cell growth inhibition, synergistic combos for chromothripsis tumors, cisplatin or BGB combos (AID 1671451; call rule not given here;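 further: cells exposed for 96 hours before readout; 0% = vehicle DMSO and 100% = killing by high DMSO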); details: ICB984 medulloblastoma cells, drug combinations, stronger effect = higher value
[4] = LFS_MB_1R medulloblastoma cell growth inhibition, synergistic combos for chromothripsis tumors, cisplatin or BGB combos (AID 1671452); details: LFS_MB_1R medulloblastoma cells, stronger effect = higher value;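 further: cells exposed for 96 hours before readout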
[5] = HTB85 osteosarcoma cell growth inhibition, synergistic combos for chromothripsis tumors, BGB or cisplatin IC20 combos (AID 1671453); details: HTB85 osteosarcoma cells, drug combinations, stronger effect = higher value;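 further: cells exposed for 96 hours before readout; 0% = vehicle DMSO and 100% = high DMSO killing control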
[6] = CRL2098 osteosarcoma cell growth inhibition, synergistic combos for chromothripsis tumors, BGB or cisplatin IC20 combos (AID 1671454); details: CRL2098 osteosarcoma cells, drug combinations, stronger effect = higher value;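 further: cells exposed for 96 h before readout; 0% = vehicle DMSO and 100% = killing by high DMSO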
[7] = HD-MB03 medulloblastoma cell growth inhibition, synergistic combos for chromothripsis tumors, BGB or cisplatin IC20 combos (AID 1671455; in the data active means inhibition above about 83%;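 further: 0% = vehicle DMSO and 100% = high DMSO as cytotoxic control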); details: HD-MB03 medulloblastoma cells, stronger effect = higher value
[8] = UWB1.289 ovarian carcinoma cell growth inhibition, synergistic combos for chromothripsis tumors, BGB or cisplatin combos (AID 1671456); details: UWB1.289 ovarian carcinoma cells, stronger effect = higher value;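 further: cells exposed to compound for four days; 0% = vehicle DMSO and 100% = killing by high DMSO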
[9] = LFS_MB_2R medulloblastoma cell growth inhibition, synergistic combos for chromothripsis tumors, cisplatin combos (AID 1671457); details: LFS_MB_2R medulloblastoma cells, stronger effect = higher value;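 further: cells exposed to compound for four days before readout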
[10] = MDA-MB-436 breast carcinoma cell growth inhibition, synergistic combos for chromothripsis tumors, BGB or cisplatin combos (AID 1671458; call rule not given here;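 further: cells exposed for 96 hours; 0% = vehicle DMSO and 100% = killing by high DMSO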); details: MDA-MB-436 breast carcinoma growth inhibition, drug combinations, stronger effect = higher value
[11] = UWB1.289_BRCA1 ovarian cancer growth, cell-based, BGB or cisplatin combinations (AID 1671459); details: UWB1.289 BRCA1 ovarian carcinoma, drug combinations, stronger effect = higher value
[12] = human astrocyte viability loss, single and combined drugs, cytotoxicity control for chromothriptic childhood tumor combination screen, cell-based, BGB or cisplatin IC20 combos (AID 1671460); details: Human astrocytes, drug combinations, stronger effect = higher value;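 further: cells exposed to compounds for 96 hours before viability readout; 0% = vehicle and 100% = killing control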
[13] = growth inhibition of BT084 medulloblastoma cells, cell-based, ICGC_MB145, cisplatin and BGB IC40 combos (AID 1671461); details: drug combinations, stronger effect = higher value;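 further: cells exposed to drugs for 96 hours; 0% = vehicle DMSO and 100% = high DMSO full killing control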
[14] = growth inhibition of RCMB18 medulloblastoma cells, cell-based, cisplatin and BGB IC40 combos (AID 1671462); details: stronger effect = higher value;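 further: cells exposed to compound for four days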
[15] = growth inhibition of CRL1545 osteosarcoma cells, cell-based, cisplatin and BGB IC20 combos (AID 1671464); details: stronger effect = higher value;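 further: cells exposed to compound for 96 hours before readout; 0% = vehicle DMSO and 100% = high DMSO killing control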
[16] = measured here: combination with BGB IC40, at 0.05 µM
[17] = measured here: with BGB IC20 combination, at 0.5 µM
[18] = measured here: with cisplatin IC20 combination, at 0.5 µM
[19] = measured here: combination with cisplatin, at 0.5 µM
[20] = measured here: combination with cisplatin, at 5 µM

With `Cn1cnc2[nH]c(=O)[nH]c(=O)c21` the inhibition ([1]; at 0.5 µM, stronger effect = higher value) was -31.2% (inactive), the inhibition ([1]; measured here: combination with BGB IC20, at 0.005 µM) was -23.8% and the inhibition ([1]; measured here: combination with BGB IC40, at 0.005 µM) was -24.9%. For the same compound, the inhibition [1, 16] was -15.5%, the inhibition ([1]; measured here: combination with cisplatin, at 0.5 µM, stronger effect = higher value) was -52.2% and the inhibition ([1]; measured here: combination with cisplatin, at 5 µM, stronger effect = higher value) was -16.9%. The inhibition ([2]; BGB combo, at 5 µM) was -14.9%, the inhibition ([2]; at 0.5 µM) was -29.3% (inactive) and the inhibition ([2]; cisplatin combo, at 5 µM) was -9.77%. The inhibition [2, 17] was -37.1%, the inhibition [2, 18] was -7.77% and the inhibition ([2]; single agent, at 5 µM) was -7.59%. The inhibition ([3]; BGB IC20 combo, at 0.005 µM) was -15.3%, the inhibition ([3]; BGB IC40 combo, at 0.005 µM) was -28.7% and the inhibition ([3]; BGB IC40 combo, at 0.05 µM) was -16.7%. The inhibition ([3]; at 0.5 µM) was -24.9% (inactive), the inhibition ([3]; cisplatin combo, at 0.05 µM) was -16.7% and the inhibition ([3]; cisplatin combo, at 0.5 µM) was -33.2%. The inhibition ([3]; cisplatin combo, at 5 µM) was -13.6%, the inhibition ([3]; measured here: 5 uM single agent, at 5 µM) was 2.87% and the inhibition ([4]; at 0.5 µM) was -24.6% (inactive). The inhibition [4, 16] was -0.159%, the inhibition [4, 19] was 11.9% and the inhibition [4, 20] was -7.74%. For the same compound, the inhibition ([5]; at 0.5 µM) was -29.8% (inactive), the inhibition ([5]; measured here: with BGB IC20, at 0.5 µM) was -76.7% and the inhibition ([5]; measured here: with BGB IC20, at 5 µM) was -27.8%. For the same compound, the inhibition ([5]; measured here: with cisplatin IC20, at 0.5 µM) was 0.051%, the inhibition ([5]; measured here: with cisplatin IC20, at 5 µM) was 18.6% and the inhibition ([5]; single agent, at 5 µM) was -24.4%. For the same compound, the inhibition ([6]; at 0.5 µM) was -69.2% (inactive), the inhibition ([6]; measured here: combination with BGB at IC20, at 0.5 µM) was -77.5% and the inhibition ([6]; measured here: combination with cisplatin at IC20, at 0.5 µM) was -102%. The inhibition ([7]; at 0.5 µM) was -10.2% (inactive), the inhibition ([7]; measured here: combo with BGB at IC20, at 0.5 µM) was -8.65% and the inhibition ([7]; measured here: combo with cisplatin at IC20, at 0.5 µM) was -11.2%. For the same compound, the inhibition ([8]; at 0.5 µM) was -8.42% (inactive), the inhibition ([8]; measured here: inhibition with BGB combination, at 0.05 µM) was -20.6% and the inhibition ([8]; measured here: inhibition with cisplatin combination, at 0.05 µM) was -21.4%. The inhibition ([9]; at 0.5 µM) was -6.27% (inactive), the inhibition [9, 19] was -10.9% and the inhibition [9, 20] was -15.8%. The inhibition ([10]; at 0.5 µM) was -15.1% (inactive), the inhibition ([10]; measured here: BGB combination, at 0.5 µM) was -7.33% and the inhibition ([10]; measured here: BGB combination, at 5 µM) was -1.97%. The inhibition ([10]; measured here: cisplatin combination, at 0.5 µM) was -35.1%, the inhibition ([10]; measured here: cisplatin combination, at 5 µM) was -7.26% and the inhibition ([11]; BGB combination, concentration series, at 5 µM) was -2.15%. For the same compound, the inhibition ([11]; at 0.5 µM) was -8.08% (inactive), the inhibition ([11]; cisplatin combination, concentration series, at 5 µM) was 4.95% and the inhibition ([12]; at 0.5 µM) was 14% (inactive). For the same compound, the inhibition ([12]; measured here: combo with BGB IC20, at 0.5 µM) was 17.9%, the inhibition ([12]; measured here: combo with cisplatin IC20, at 0.5 µM) was 4.38% and the inhibition ([13]; at 0.5 µM) was -17.3% (inactive). For the same compound, the inhibition ([13]; cisplatin combination, at 0.5 µM) was -7.22%, the inhibition ([13]; cisplatin combination, at 5 µM) was -68.1% and the inhibition ([13]; measured here: BGB IC40 combination 0.05 uM, at 0.05 µM) was -20.6%. For the same compound, the inhibition ([13]; single agent, at 5 µM) was -30.4%, the inhibition ([14]; at 0.5 µM) was -15.8% (inactive) and the inhibition ([14]; cisplatin combo, at 5 µM) was -20.1%. For the same compound, the inhibition ([14]; measured here: BGB IC40 combination, at 0.05 µM) was -17.4%, the inhibition [14, 19] was -33.2% and the inhibition ([14]; single agent, at 5 µM) was -24.4%. For the same compound, the inhibition ([15]; at 0.5 µM) was -15.4% (inactive), the inhibition [15, 17] was 4.76% and the inhibition [15, 18] was -25.6%. The inhibition ([15]; single agent, at 0.05 µM) was -33.9% and the inhibition ([15]; single agent, at 5 µM) was -5.96%.
